Assay outcomes (PubChem BioAssay)
TcdB inh: blocks C. difficile toxin B glycohydrolase activity; P18177; TcdB glycohydrolase enzymatic assay, plate reader; inhibition, % at 9.99 µM; 350,000 compounds, 0.24% hits; in the data active = inhibition above about 10%
PrPC surface inh: reduces human prion protein on the cell surface | P04156 | cell surface PrPC, TR-FRET read-out | inhibition, % at 13.8 µM | 370,000 compounds, 0.43% hits; in the data active = inhibition above about 24%
Y pestis TopoI: blocks Yersinia pestis topoisomerase I activity | 360,000 compounds, 0.064% hits | Y. pestis Topo-I cleavage product accumulation, plate reader | AID 504884 | activity, % at 10 µM; in the data active = activity above about 50%, passing the limit was not always enough
FBA Mtb inh: inhibits M. tuberculosis FBA enzyme; P9WQA3; purified M. tuberculosis FBA, fluorescence read-out; inhibition, % at 1 µM; 360,000 compounds, 2.3% hits; in the data active = inhibition above about 27%
GDH-TPI counter: GDH-TPI coupled enzyme inhibition counter-screen; inhibition, % at 4.8 µM; 360,000 compounds, 1.2% hits; AID 588335; GDH-TPI coupled enzyme counterscreen, NADH absorbance; in the data active = inhibition above about 30%
Each line names hits and unclear results; the compound was inactive in the other large screens. Shown are actives, neighbours in structure and some others; about 3.2% of the full set was active somewhere.

CCOC(=O)C1=C(C)NC(SC)=C(C#N)C1CC(C)C (stereo unspecified)	GDH-TPI counter 32
O=C(C[C@H]1CC[C@@H]2[C@H](COC[C@@H](O)CN2Cc2cccc(-c3ccncc3)c2)O1)N1CCN(c2ccccc2)CC1	none (no result: PrPC surface inh, Y pestis TopoI, FBA Mtb inh, GDH-TPI counter)
COc1ccc(/C=N/NC(=O)c2ccc(NS(=O)(=O)c3cccs3)cc2)cc1	GDH-TPI counter 51
CO[C@@H]1CN(C)C(=O)c2cc(NC(=O)c3ccno3)ccc2OC[C@H](C)N(S(C)(=O)=O)C[C@H]1C	none (no result: PrPC surface inh, Y pestis TopoI, FBA Mtb inh, GDH-TPI counter)
Cc1cc(C(=O)CSc2nc(N)cc(=O)[nH]2)c(C)n1CC1CCCO1 (stereo unspecified)	TcdB inh 12
O=C(Nc1ccc2c(c1)C(=O)OC2)c1ccc(Cl)cc1Cl	none
CC(=O)c1c(COC(=O)c2cccc(C)c2)nc2ccccc2[n+]1[O-]	GDH-TPI counter 31
O=C(Nc1ccc(C(=O)O)cc1)/C(=C\c1ccco1)NC(=O)c1ccco1	none
CCOC(=O)c1cc2nc(-c3ccccc3)cc(C)n2n1	none
CCS(=O)(=O)N1CCC2(CC1)CN(C(=O)c1ccc(F)cc1)[C@H](CO)c1[nH]c3cc(OC)ccc3c12	none (no result: PrPC surface inh, Y pestis TopoI, FBA Mtb inh, GDH-TPI counter)
Cc1ccc(C2N(C)c3ccccc3-c3nc4ccccc4n32)o1 (stereo unspecified)	FBA Mtb inh 183 (no result: TcdB inh)
CC(=O)c1ccc(NC(=O)c2ccc([N+](=O)[O-])o2)cc1	none
COC(=O)Cn1c(=O)c2c(n(Cc3ccccc3)c1=O)N/C(=C/c1ccc(OC)cc1)C2=O	GDH-TPI counter 41
Cc1ccc(NC(=O)/C(=C\c2ccc3c(c2)OCO3)NC(=O)c2ccco2)cc1	GDH-TPI counter 40 (no result: TcdB inh)
COCC(=O)N(C)C[C@@H]1Oc2cc(C#CC(C)(C)O)ccc2S(=O)(=O)N([C@H](C)CO)C[C@@H]1C	none (no result: PrPC surface inh, Y pestis TopoI, FBA Mtb inh, GDH-TPI counter)
CCN1C(=O)[C@H]2[C@@H](c3ccc(-c4ccc(C(C)=O)cc4)c(OC)c3)N3CCCC[C@@]3(C(=O)OC)[C@H]2C1=O	none
COCCNC(=O)C[C@@H]1C[C@H]2c3cc(NC(=O)Nc4ccc(OC)cc4)ccc3O[C@H]2[C@H](CO)O1	none (no result: PrPC surface inh, Y pestis TopoI, FBA Mtb inh, GDH-TPI counter)
CCCCNS(=O)(=O)c1ccc(OCC(=O)OC)cc1	TcdB inh 10
COc1ccc(/C=C2\SC(=O)N(CC(=O)Nc3cccc(C)c3)C2=O)cc1O	GDH-TPI counter 47.1
O=C(N/N=C/c1c(O)n(Cc2ccco2)c(=O)[nH]c1=O)c1ccccc1	none
Cc1ccc(S(=O)(=O)c2cc3c(=O)n4ccccc4nc3n(CCCN3CCOCC3)c2=N)cc1C	FBA Mtb inh 128.1
O=C(Nc1ccc(F)cc1)N[C@@H]1CC[C@@H](CCn2cc(-c3ccccc3F)nn2)O[C@@H]1CO	none (no result: PrPC surface inh, Y pestis TopoI, FBA Mtb inh, GDH-TPI counter)
c1ccc(Cn2ccc(-c3cnc(-c4ccccc4)s3)n2)cc1	FBA Mtb inh 182 (no result: TcdB inh)
CCC(=O)Nc1c(OC(=O)CC)ccc2c(C)cc(=O)oc12	FBA Mtb inh 140
N#Cc1c(SCC(=O)Nc2ccc(Cl)cc2Cl)sc2c(O)cc(=O)[nH]c12	GDH-TPI counter 33
Cc1ccc(Cc2c(-c3ccc(C)cc3)nc3ccc(Cl)cn23)cc1	TcdB inh 11
c1ccc2nc(-c3nc4ccccc4[nH]3)ccc2c1	GDH-TPI counter 36 (no result: TcdB inh)
C[C@H](CO)N1C[C@H](C)[C@H](CN(C)C(=O)Nc2ccccc2)Oc2ccc(NC(=O)NC3CCCCC3)cc2C1=O	none (no result: PrPC surface inh, Y pestis TopoI, FBA Mtb inh, GDH-TPI counter)
CC(C)NC(=O)N(C)C[C@@H]1Oc2ccc(NS(=O)(=O)c3ccc(Cl)cc3)cc2C(=O)N([C@H](C)CO)C[C@H]1C	none (no result: PrPC surface inh, Y pestis TopoI, FBA Mtb inh, GDH-TPI counter)
CN1C(=O)CSc2ccc(NC(=O)N3CCc4ccccc43)cc21	TcdB inh 16.5
C[C@H](CO)N1C[C@H](C)[C@@H](CN(C)C(=O)Nc2ccc(F)cc2)Oc2ccc(NC(=O)Cc3ccccc3)cc2C1=O	none (no result: PrPC surface inh, Y pestis TopoI, FBA Mtb inh, GDH-TPI counter)
O=C(C[C@H]1CC[C@@H](NC(=O)C2CCC2)[C@@H](CO)O1)NCc1ccncc1	none (no result: PrPC surface inh, Y pestis TopoI, FBA Mtb inh, GDH-TPI counter)
Cc1cc2cc3c(cc2nc1SCC(=O)O)OCCO3	GDH-TPI counter 33 (no result: TcdB inh)
COc1ccc(S(=O)(=O)Nc2cc(Sc3ncn[nH]3)c(O)c3ccccc23)cc1	PrPC surface inh 57 (no result: TcdB inh, Y pestis TopoI, FBA Mtb inh, GDH-TPI counter)
Cc1nn(-c2ccccc2)c2sc(-c3nnc(SCC(=O)O)o3)cc12	FBA Mtb inh 101
CCOc1cc(C2Nc3ccccc3C(=O)N2c2ccccc2)ccc1O (stereo unspecified)	none
C[C@H]1CCCCO[C@H](CN(C)CC2CC2)[C@@H](C)CN([C@@H](C)CO)C(=O)c2cc(NC(=O)C3CCCCC3)ccc2O1	none (no result: PrPC surface inh, Y pestis TopoI, FBA Mtb inh, GDH-TPI counter)
CCN(C(=O)COC(=O)c1cccnc1SC)C1CCCCC1	TcdB inh 15
O=c1oc(-c2ccc(O)c(O)c2)cc2cc(O)cc(O)c12	GDH-TPI counter 32
Cc1cc(C)nc(N/N=C/C2=C(N3CCOCC3)C(=C/c3ccccc3)/CC2)n1	GDH-TPI counter 32 (no result: TcdB inh)
C[C@@H]1CN([C@H](C)CO)S(=O)(=O)c2ccc(-c3ccc(C(=O)N(C)C)cc3)cc2O[C@H]1CN(C)C(=O)C1CCC1	none (no result: PrPC surface inh, Y pestis TopoI, FBA Mtb inh, GDH-TPI counter)
Cc1nc2ccc(NC(=O)CCS(=O)(=O)c3ccccc3)cc2s1	none
C=CCNC(=O)/C(=C\C=C\c1ccccc1)NC(=O)c1ccccc1Cl	GDH-TPI counter 31.3
COc1ccc(-c2cc3ncnc(Cl)c3s2)cc1	FBA Mtb inh active
O=C(NN1C(=O)c2ccccc2NC1c1ccccn1)c1ccc(Br)cc1 (stereo unspecified)	none (no result: TcdB inh)
C[C@@H]1CCCCO[C@@H](CN(C)C(=O)c2ccccc2)[C@H](C)CN([C@H](C)CO)C(=O)c2cc(NC(=O)c3ccncc3)ccc2O1	none (no result: PrPC surface inh, Y pestis TopoI, FBA Mtb inh, GDH-TPI counter)
O=C(/C=C\c1ccco1)Nc1nc(-c2ccc3ccccc3c2)cs1	GDH-TPI counter 36.1
COc1ccccc1Oc1c(C)oc2c(CN3CCN(CCO)CC3)c(O)ccc2c1=O	none (no result: TcdB inh, Y pestis TopoI, FBA Mtb inh, GDH-TPI counter)
COc1ccc2c3c([nH]c2c1)[C@@H](CO)N(C(=O)Nc1ccc(F)cc1)CC31CN(S(=O)(=O)c2ccccc2)C1	none (no result: PrPC surface inh, Y pestis TopoI, FBA Mtb inh, GDH-TPI counter)
CCCc1cn(CC(C)n2c(=O)c3ccccc3n2Cc2cc(C(C)C)no2)nn1 (stereo unspecified)	none (no result: Y pestis TopoI, FBA Mtb inh, GDH-TPI counter)
Cc1ccc(/C=C(\C#N)c2nc3ccccc3[nH]2)s1	GDH-TPI counter 36.7 (no result: TcdB inh)
CC(=O)c1ccc(-c2ccc(C(=O)N3CCC(C(N)=O)CC3)o2)cc1	FBA Mtb inh 118
O=C(O)/C=C/C(=O)c1ccc2c(c1)CCc1ccccc1-2	GDH-TPI counter 32
CCN1C(=O)[C@@H]2[C@@H](c3ccc(-c4cc(C(C)=O)cs4)cc3)N3CCC[C@@]3(C(=O)OC)[C@@H]2C1=O	GDH-TPI counter 36.2
O=C(/C=C/c1ccc2c(c1)OCO2)c1ccc(O)cc1O	GDH-TPI counter 40.0
CN1CCN(C(=O)C[C@H]2C[C@@H]3c4cc(NC(=O)Nc5ccc(C(F)(F)F)cc5)ccc4O[C@@H]3[C@@H](CO)O2)CC1	none (no result: PrPC surface inh, Y pestis TopoI, FBA Mtb inh, GDH-TPI counter)
CCCNC(=O)N1CC2(C1)[C@H](c1ccccc1)[C@@H](CO)N2Cc1ccc(Cl)cc1	none (no result: PrPC surface inh, Y pestis TopoI, FBA Mtb inh, GDH-TPI counter)
Cc1ccc(-c2csc(NC(=S)NC(=O)/C=C/c3ccco3)n2)cc1	none (no result: TcdB inh)
COCCNC(=O)c1cc2cc3ccc(OC)cc3nc2o1	FBA Mtb inh active
